Among the data in PubChem BioAssay (NCI) are growth values, retold here.

Holding throughout (test): NCI-60 one-dose screen, 48 h (100 = growth as untreated, 0 = no growth, -100 = all killed)
Holding throughout (conditions): 10 µM unless noted

The subject of test [1] is T-47D breast.
The test system of test [2] is BT-549 breast.
Test [3] relates to MDA-MB-435 melanoma.
The subject of test [4] is SW-620 colon.
The test system of test [5] is MCF7 breast.
In test [6] the test system is HCT-116 colon.
Test [7] relates to HCC-2998 colon.
The test system of test [8] is KM12 colon.

The panel holds about 83,000 compounds, 20% with a hit somewhere; the sample as a whole holds those more often.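 Cell lines were cultured in 96-well plates, exposed to a single compound concentration, and assessed for percent growth 48 hours later.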 Unmarked numbers belong to inactive results. Calls of active or inactive are those of the source. How the source made its calls: active means growth percent below 10; inactive means the rest.

In the case of `Nc1ccc(CCCCc2ccccc2)c(Cl)c1`, the growth was 89.9% in test [1]; 91.9% in test [2]; 99.1% in test [3]; 92.3% in test [4]; 98.6% in test [5]; 92.6% in test [6]. Besides, the growth in test [7] is 113%; in test [8], 101%.
Take `CCOC(=O)c1c(C)nc2c(c1N)/C(=C/c1ccc(OC)cc1)C(=O)N2Cc1ccc(F)cc1`: the growth in test [1] is -0.0776% (active); in test [2], -85.5% (active); in test [3] it was -62.1% (active); in test [4], -58.9% (active); in test [5], -35.7% (active); in test [6], -85.4% (active). Also, the growth in test [7] is -83.7% (active); in test [8] it was -59.7% (active).
Consider `N#Cc1c(N)n2c(nc1=Nc1ccc([N+](=O)[O-])cc1)sc1cc(Cl)ccc12`, for which the growth in test [1] was 78.2%; in test [2], 116%; in test [3], 97.9%; in test [4], 96.4%; in test [5], 77.6%; in test [6] it was 94.3%. Besides, the growth in test [7] was 144%; in test [8] it was 97.2%.
As for `CC(=O)Nc1ccc(-c2cc3c(NCc4ccc(F)cc4)ncnc3s2)cc1`, the growth was 74% in test [1]; 71.7% in test [2]; 93% in test [3]; 97.7% in test [4]; 75.7% in test [5]; 80.7% in test [6]. Further, the figures for the growth in test [7] and in test [8] were 90.1% and 99.3%, respectively.
`N#Cc1cnn2c(-c3ccc(Cl)cc3)nc(NCCc3ccccc3)nc12`: the growth in test [1] is 50.9%; in test [2] it was 100%; in test [3] it was 101%; in test [4], 98.1%; in test [5], 79.7%; in test [6], 81.5%. Further, the figures for the growth in test [7] and in test [8] were 106% and 88%, respectively.
As for `CCOC(=O)C(=CNc1ccccc1[N+](=O)[O-])C(=O)OCC`, the growth was 90% in test [1]; 103% in test [2]; 111% in test [3]; 99.5% in test [4]; 92.9% in test [5]; 100% in test [6]. The growth in test [7] was 96.1%; in test [8], 106%.
As to `Cc1ccc(Nc2ccc(Nc3ccc(C)cc3S(=O)(=O)O)c3c2C(=O)c2ccccc2C3=O)c(S(=O)(=O)O)c1`, the growth in test [1] was 111%; in test [2], 103%; in test [3], 103%; in test [4], 92%; in test [5] it was 92.2%; in test [6], 87%. In addition, the values for the growth in test [7] and in test [8] were 112% and 96.7%, respectively.
Take `COc1ccc(-c2cncnc2N)cc1OC`: the growth in test [1] was -95.7% (active); in test [2] it was 99.2%; in test [3], 104%; in test [4] it was 101%; in test [5], 103%; in test [6], 94.8%. Besides, the growth was 103% in test [7] and 109% in test [8].
As for `CN(C)c1ccc(C#Cc2c(F)cccc2Cl)cc1`, the growth in test [1] was 41.8%; in test [2] it was 98.2%; in test [3] it was 99.8%; in test [4], 96%; in test [5], 39.5%; in test [6] it was 84.8%. The growth in test [7] is 76.2%; in test [8] it was 85.4%.
Consider `Cc1[nH]c(-c2nc3ccccc3[nH]2)c(C)c1C(=O)NNc1ccc(Cl)cc1`, for which the growth in test [1] was 85.1%; in test [2], 105%; in test [3] it was 97.8%; in test [4], 99.6%; in test [5], 87.6%; in test [6], 94%. For the same compound, the growth is 108% in test [7] and 95.5% in test [8].
Consider `COc1ccc(/C(C)=C(\c2ccc(Cl)cc2)c2ccc(OCCN(C)C)cc2)cc1F`, for which the growth in test [1] was 77.3%; in test [2], 87.7%; in test [3] it was 51.5%; in test [4] it was 54.8%; in test [5], 31.8%; in test [6] it was 43.6%. In addition, the results for the growth in test [7] and in test [8] were 25.4% and 34.2%, respectively.
`COc1ccc(-c2nc3ncccn3c2/C=C/C(=O)c2cc(OC)c(OC)c(OC)c2)cc1`: the growth in test [1] is 17.8%; in test [2] it was 15.6%; in test [3], 15.2%; in test [4], -1.58% (active); in test [5] it was 3.17% (active); in test [6], -84.8% (active). Besides, the growth in test [7] is -58.4% (active); in test [8] it was -56.9% (active).
`O=C1/C(=C/c2ccc([N+](=O)[O-])cc2)COc2ccc(O)c(O)c21`: the growth in test [1] was -5.74% (active); in test [2] it was 24.3%; in test [3], 0.103% (active); in test [4] it was -40.6% (active); in test [5] it was 8.42% (active); in test [6], -34.3% (active). The growth in test [7] was -77.8% (active); in test [8] it was -55.3% (active).
As to `CCN(CC)CCOC(=O)N1c2ccccc2Sc2ccccc21`, the growth in test [1] is 94%; in test [2] it was 92.1%; in test [3] it was 98.7%; in test [4], 94.4%; in test [5] it was 99.5%; in test [6], 81.7%. For the same compound, the growth in test [7] was 102%; in test [8] it was 99.3%.
Regarding `O=C(O)CC1Sc2ccccc2NC1=O` (stereo not drawn), the growth was 111% in test [1]; 118% in test [2]; 104% in test [3]; 103% in test [4]; 255% in test [5]; 100% in test [6]. Besides, the values for the growth in test [7] and in test [8] were 106% and 104%, respectively.
Turning to `CCOC(=O)C1C(=O)C=C(c2cnccn2)CC1c1ccc(OC)c(OC)c1` (stereo not drawn), the growth is 83.5% in test [1]; 71.5% in test [2]; 106% in test [3]; 106% in test [4]; 93.1% in test [5]; 79.7% in test [6]. Besides, the results for the growth in test [7] and in test [8] were 99% and 102%, respectively.
